The panel holds about 83,000 compounds, 20% with a hit somewhere; the sample as a whole holds those more often.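 Single-concentration screen, 48 h exposure, 96-well plates. Endpoint: percent growth. Below 10 = active.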 Values without a mark were called inactive. The source made the active and inactive calls.

The test system of this assay is MDA-MB-468 breast. As to the kind of experiment: NCI-60 one-dose screen, 48 h (100 = growth as untreated, 0 = no growth, -100 = all killed). As to conditions: 10 µM unless noted.
As to `O=C1C2C(C(=O)N1CC[Se][Se]CCN1C(=O)C3C(C1=O)[C@H]1C=C[C@@H]3C1)[C@H]1C=C[C@@H]2C1` (stereo not given in full), the growth is -12.6% (active).

For the compound `COc1ccc(N2CCN(Cc3cc(C(=O)/C=C/c4c[nH]c5ccccc45)ccc3O)CC2)cc1`, the growth was 99.5%.

Regarding `O=C1Nc2ccccc2/C1=C/c1ccc(COCC2CO2)n1-c1ccc(O)cc1` (stereo not given), the growth is 95.9%.

Take `COc1cc(/C=C2\C=C(c3ccccc3)N(CCc3ccccc3)C2=O)cc(OC)c1OC`: the growth was 89.2%.

As to `COc1cc(OC)cc(-c2n/c(=C\c3c(O)[nH]c4ccc(OC)cc34)cc3c2=Nc2ccccc2-3)c1`, the growth is 88.4%.

Regarding `COc1cc(/C=C(/C)C[N+](=O)[O-])ccc1O`, the growth was 57.9%.

Consider `CCOc1ccc(NC(=O)c2ccoc2COc2ccccc2)cc1`, for which the growth was 113%.

In the case of `Cc1ccc(S(=O)(=O)CCCl)cc1`, the growth was 118%.

Take `CCN(CC)CCn1c(=N)n(CC(O)c2ccc(Cl)c(Cl)c2)c2ccccc21` (stereo not given): the growth is 21%.

As to `CCCC(=O)NC(c1cccnc1)c1cc(C)c2cccnc2c1O` (stereo not given), the growth was 19.8%.

Regarding `CS(=O)(=O)c1nccc(-c2c(-c3ccc(F)c(OCCc4ccc(F)cc4)c3)nc3sccn23)n1`, the growth was -52.2% (active).

Turning to `Cc1cc(Cl)cc(NS(=O)(=O)c2ccc(-c3cnc(C4CC4)o3)cc2)c1`, the growth was 11.3%.

Take `CC/C=C\CCC/C=C1/C(=O)C=C[C@@H]1C/C=C\CCCC(=O)OC`: the growth is 68.7%.

`COc1ccc(C(=O)c2sc3nc(-c4cccs4)ccc3c2N)cc1OC`: the growth was 8.13% (active).

Regarding `Cn1c(=O)c(S(=O)(=O)c2ccccc2)cc2ccc3c(cnn3-c3ccc(Cl)cc3)c21`, the growth is 72.3%.

Turning to `O=c1oc2c(Br)cc(Br)cc2cc1-c1cc(-c2ccc(-c3cc(-c4cc5cc(Br)cc(Br)c5oc4=O)nc(-c4cc5cc(Br)cc(Br)c5oc4=O)c3)cc2)cc(-c2cc3cc(Br)cc(Br)c3oc2=O)n1`, the growth was 117%.

For `CCOC(=O)c1sc2ncnc(Nc3ccc4c(cnn4C(=O)Nc4ccccc4)c3)c2c1C`, the growth is 78.1%.

Turning to `Cc1cc2c(F)c(Oc3ncnc(Nc4ccc(N5C[C@@H](C)N[C@@H](C)C5)cc4)c3C#N)cc(F)c2[nH]1`, the growth is -5% (active).

As to `O=C(OCC1OC(n2cc(C(F)(F)F)c(=O)[nH]c2=O)CC1OC(=O)c1ccc([N+](=O)[O-])cc1)c1ccc([N+](=O)[O-])cc1` (stereo not given), the growth was 85.3%.

For the compound `CC(=O)N1N=C(C2C(=O)N(C)C(=O)N(C)C2=O)CC1c1ccccc1C(=O)O` (stereo not given), the growth was 114%.

Take `CCCCN(CCCC)CCC(=O)c1ccc(OC)c2ccccc12`: the growth was -18.7% (active).

Consider `CN1C(=O)CN2CCc3ccccc3C2c2cc(Cl)ccc21` (stereo not given), for which the growth was 115%.

Turning to `COc1ccc(C(=O)N/N=C/c2cc(C(F)(F)F)ccc2Cl)cc1`, the growth was 53.2%.

Turning to `O=C1c2cc3c(cc2-c2c1c1cc(F)c(F)cc1c(=O)n2C[C@H](O)CO)OCO3`, the growth is -57.2% (active).

For the compound `Cc1cccc(/C=C/C(=O)Nc2ncc(Cc3cccc(C)c3)s2)c1`, the growth is -15.3% (active).

Turning to `N#Cc1c(Nc2ccccc2)nc2n(c1=O)-c1ccccc1Sc1ccccc1-2`, the growth was 72.8%.

As to `C=CC(=O)N[C@@H](Cc1ccc(-c2cc(Cl)cc(Cl)c2)cc1)[C@@H](O)[C@H](O)C(=O)O`, the growth was 101%.

Consider `Cc1ccc(S(=O)(=O)N/N=C2\CCCc3ccccc32)cc1`, for which the growth was 95.7%.

On to `CC1=CC(=O)CC(C)(C)[C@@]1(O)/C=C/[C@@H](C)O`, for which the growth was 72.9%.

With `CC[C@H](Nc1nc(N)nc(C)c1C#N)c1nc2cccc(NCc3ccc(C(=O)NO)cc3)c2c(=O)n1-c1ccccc1`, the growth was 3.26% (active).

As for `Nc1nc2ccccc2c2c(=O)c3cccc(Cl)c3sc12`, the growth is -0.88% (active).

For `CCc1ccc(-c2cn3ccnc3c(-c3ccc4ncn(Cc5ccccc5)c4c3)n2)cc1`, the growth is 82.8%.

As for `Cc1ccc(-c2nc(/C=C3/C(=O)Nc4ccc(F)cc43)c3ccccn23)cc1`, the growth was 77.3%.

Regarding `Nc1ccccc1NC(=O)CCCCC(=O)Nc1ccc2c(c1)/C(=C/c1ccc[nH]1)C(=O)N2`, the growth was 50.4%.

As to `CC[N+](C)(CC)CCCC(C)Nc1ccnc2cc(Cl)ccc12` (stereo not given), the growth is 119%.

In the case of `O=C(O)c1cn(C2CC2)c2cc(N3CCN(Cc4nnc(Nc5ccccc5)o4)CC3)c(F)cc2c1=O`, the growth is 114%.

With `O=C(Nc1cccc(Cl)c1)Nc1nc2ccc([N+](=O)[O-])cc2s1`, the growth was -29.1% (active).

In the case of `COc1ccc(C(=O)C/C(=C\c2ccc(O)c(OC)c2)C(=O)NN)cc1`, the growth was 27.6%.

In the case of `CC(C)NC(=O)c1cc(-c2ccc(NC(=O)Nc3ccc(N4CCOCC4)c(C(F)(F)F)c3)cc2)nc2cccnc12`, the growth was 92.1%.

Regarding `N#CC1=C(N)Oc2ccc3ccccc3c2C1c1ccccc1` (stereo not given), the growth is 12.7%.

(Values after PubChem BioAssay (NCI).)
